Results taken from PubChem BioAssay AID1159580 (chemical genetic matrix, 2015).
In all, about 5,500 compounds went through this assay and about 2,000 (36%) were called active. Roughly 18% stayed inconclusive and do not appear here. Cut-off read from the data, not from the text of the source: active = normalized growth mostly below about 0.91 (no sharp cut-off); inconclusive = no clear call, values can overlap the other calls; inactive = mostly above about 0.92. The list shows a part of the results.

Assay: chemical genetic growth profiling, strain panel (AID 1159580);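 note: tested at 20 µM; growth read once vehicle control cultures reached saturation at 30 °C; 1 = growth at the plate median or of vehicle wells; lower values mean less growth of the strain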
Conditions: growth OD

Measured: normalized growth

Cc1onc(-c2c(Cl)cccc2Cl)c1C(=O)N1CCN(c2ncccc2C(F)(F)F)CC1
inactive: S. cerevisiae deletion strains, locus YAL013W, strain DEP1, hits give low values 1.01 | S. cerevisiae deletion strains, locus YBR229C, strain ROT2, hits give low values 1 | S. cerevisiae deletion strains, locus YDL101C, strain DUN1, hits give low values 1.03 | S. cerevisiae deletion strains, locus YDL134C, strain PPH21, hits give low values 0.988 | S. cerevisiae deletion strains, locus YDR150W, strain NUM1, hits give low values 0.997 | S. cerevisiae deletion strains, locus YEL061C, strain CIN8, hits give low values 1.03 | S. cerevisiae deletion strains, locus YGR078C, strain PAC10, hits give low values 1 | S. cerevisiae deletion strains, locus YHR030C, strain SLT2, hits give low values 0.908 | S. cerevisiae deletion strains, locus YHR087W, strain rtc3, hits give low values 1 | S. cerevisiae deletion strains, locus YJL187C, strain SWE1, hits give low values 0.992 | S. cerevisiae deletion strains, locus YJR043C, strain POL32, hits give low values 0.966 | S. cerevisiae deletion strains, locus YJR075W, strain HOC1, hits give low values 0.999 | S. cerevisiae deletion strains, locus YKL190W, strain CNB1, hits give low values 1 | S. cerevisiae deletion strains, locus YLR039C, strain RIC1, hits give low values 0.99 | S. cerevisiae deletion strains, locus YLR058C, strain SHM2 (second series), hits give low values 0.983 | S. cerevisiae deletion strains, locus YLR085C, strain ARP6, hits give low values 0.921 | S. cerevisiae deletion strains, locus YLR262C, strain YPT6, hits give low values 0.964 | S. cerevisiae deletion strains, locus YML094W, strain GIM5, hits give low values 1.11 | S. cerevisiae deletion strains, locus YMR219W, strain ESC1, hits give low values 0.991 | S. cerevisiae deletion strains, locus YMR263W, strain SAP30, hits give low values 0.977 | S. cerevisiae deletion strains, locus YNL128W, strain TEP1, hits give low values 1 | S. cerevisiae deletion strains, locus YNL153C, strain GIM3, hits give low values 1 | S. cerevisiae deletion strains, locus YNL298W, strain CLA4 (second series), hits give low values 0.997 | S. cerevisiae deletion strains, locus YNL322C, strain KRE1, hits give low values 0.994 | S. cerevisiae deletion strains, locus YNR030W, strain Alg12, hits give low values 0.966 | S. cerevisiae deletion strains, locus YOL006C, strain TOP1, hits give low values 0.934 | S. cerevisiae deletion strains, locus YPL055C, strain LGE1, hits give low values 1.06 | S. cerevisiae deletion strains, locus YPL241C, strain CIN2, hits give low values 0.99 | S. cerevisiae deletion strains, locus YPR135W, strain CTF4, hits give low values 1.08 | S. cerevisiae strains, strain wild type, hits give low values 0.972
